# Assay results reported in the supplement of paper PMC3545927.
# The other results are listed elsewhere or left out. No count for the full screen is at hand.
# Molecular target: furin, P09958
# Assay: furin cleavage Z-score vs untreated control; higher = more cleavage, active = 3.5 or more, inactive = 1 or less, 8 variable residues between constant flanks
# In short: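 Abundance of DNA freed from bead-bound 8-mer peptide–cDNA fusions by purified furin was measured as sequencing read counts after PCR adapter tagging. Cutting ran 7.5, 15 or 30 min in 0.01 ml of 50 mM HEPES pH 7.5 with CaCl2 and NaCl at 1:10 enzyme:substrate. The cleavage Z-score expresses these log counts against furin-free reactions after lowess adjustment and median absolute deviation scaling.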
# Sequence of furin, P09958 (P09958 whole entry): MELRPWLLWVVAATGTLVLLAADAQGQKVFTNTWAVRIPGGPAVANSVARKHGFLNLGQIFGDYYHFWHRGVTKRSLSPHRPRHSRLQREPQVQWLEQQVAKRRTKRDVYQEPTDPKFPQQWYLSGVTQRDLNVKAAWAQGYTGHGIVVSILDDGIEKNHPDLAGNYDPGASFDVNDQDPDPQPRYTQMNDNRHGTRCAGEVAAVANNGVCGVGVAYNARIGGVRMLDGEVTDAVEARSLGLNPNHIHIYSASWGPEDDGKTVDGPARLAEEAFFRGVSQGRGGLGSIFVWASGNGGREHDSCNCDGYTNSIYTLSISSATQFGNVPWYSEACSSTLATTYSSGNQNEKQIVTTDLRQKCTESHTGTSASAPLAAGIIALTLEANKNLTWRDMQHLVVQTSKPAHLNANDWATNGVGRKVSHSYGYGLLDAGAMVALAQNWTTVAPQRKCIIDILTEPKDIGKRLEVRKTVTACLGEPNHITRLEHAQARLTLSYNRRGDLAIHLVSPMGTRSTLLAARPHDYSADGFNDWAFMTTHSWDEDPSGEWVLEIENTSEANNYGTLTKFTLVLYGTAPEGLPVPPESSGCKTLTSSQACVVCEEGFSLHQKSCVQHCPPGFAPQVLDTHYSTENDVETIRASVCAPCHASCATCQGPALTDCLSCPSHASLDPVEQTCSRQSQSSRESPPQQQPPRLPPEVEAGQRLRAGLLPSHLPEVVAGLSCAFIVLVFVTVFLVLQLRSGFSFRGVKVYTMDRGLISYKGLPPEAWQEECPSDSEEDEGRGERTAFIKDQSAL
Sequence,furin cleavage Z-score (7.5 min),furin cleavage Z-score (15 min),furin cleavage Z-score (30 min)
CARIKKWLEHAGNASASA [FS-1721],-1.04 (inactive),0.181 (inactive),1.15
CAMEEESQHLAGNASASA [HC13],1.19,0.958 (inactive),0.124 (inactive)
CATTPCSGSFAGNASASA [HC1927],-0.645 (inactive),-1.19 (inactive),0.309 (inactive)
CAVSCQRGYKAGNASASA [HC1165],-0.75 (inactive),0.637 (inactive),1.1
CADHEVVTSTAGNASASA [HC2295],0.352 (inactive),-1.49 (inactive),1.29
CARFRRIRGEAGNASASA [FS-2491],-0.28 (inactive),-0.376 (inactive),-0.341 (inactive)
CAEAYRSRRTAGNASASA [FS-1116],1.35,1.26,3.71 (active)
CAMEECSQHTAGNASASA [HC1778],-0.696 (inactive),1.17,0.869 (inactive)
CAEVVTSTWTAGNASASA [HC2258],2.11,-0.469 (inactive),0.353 (inactive)
CARFRRSRRTAGNASASA [FS-2666],7.49 (active),8.92 (active),6.66 (active)
CADHWRSRRTAGNASASA [FS-646],2.11,1.9,3.67 (active)
